Results on ten molecules are retold here after PubChem BioAssay (Tox21).

The nature of assay [1]: qHTS assay to identify small molecule agonists of the vitamin D receptor (VDR) signaling pathway - cell viability counter screen (AID 743224). Further: nearly all actives have a fitted effect of over 50% in size. Further: potency means the concentration at half of the fitted maximal effect. Summed up: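 Compounds were pin-transferred onto VDR-bla cells plated 4 h earlier; following 16 h incubation at 37C, cell viability was quantified by CellTiter-Glo luminescence after 30 min at room temperature.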
The nature of assay [2]: qHTS assay to identify small molecule antagonists of the vitamin D receptor (VDR) signaling pathway - cell viability counter screen (AID 743225). Further: nearly all actives have a fitted effect of over 50% in size. Further: potency means the concentration at half of the fitted maximal effect. Summed up:
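Compounds were pinned onto VDR-bla HEK 293T cells together with 1-alpha,25-dihydroxyvitamin D3 at 3 nM final. After 16 h at 37C and 5% CO2 plus the reporter readout, cell viability was measured by CellTiter-Glo luminescence (30 min, room temperature).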
In general terms: qHTS replaces the single test concentration by a dilution series.

Assay [3] is described as follows: qHTS assay to identify small molecule agonists of the NFkB signaling pathway - cell viability counter screen (AID 1159515; calls by dose curve; further: nearly all actives have a fitted effect of over 55% in size; further: potency means the concentration at half of the fitted maximal effect). Summed up:
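Parallel cytotoxicity counter screen in ME-180 cells carrying an NFkB-response-element beta-lactamase reporter, 2,000 cells/well. Compound exposure lasted 5 hr at 37 C, 5% CO2. Cell viability was quantified by CellTiter-Glo luminescence.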

The nature of assay [4]: qHTS assay to identify small molecule agonists of the endoplasmic reticulum stress response signaling pathway - cell viability counter screen (AID 1159517; calls by dose curve; further: nearly all actives have a fitted effect of over 50% in size; further: potency means the concentration at half of the fitted maximal effect). Summed up: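 After overnight attachment, ESRE-bla HeLa cells were treated with Tox21 library compounds for 5 hr. CellTiter-Glo luminescence, read 30 min post-addition at room temperature, reported viability.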
Assay [5] in a line: qHTS assay to identify small molecule antagonists of the retinoid-related orphan receptor gamma (ROR-gamma) signaling pathway - cell viability counter screen (AID 1159520). Further: nearly all actives have a fitted effect of over 50% in size. Further: potency means the concentration at half of the fitted maximal effect. Summed up:
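Cytotoxicity was read from cellular ATP (CellTiter-Glo luminescence) after 16 hr at 37 C with 1 uM doxycycline induction. The inducer was added 2 hr after compound transfer to Tet-on ROR gamma CHO cells.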

The target of assay [6] is Nuclear receptor ROR-gamma (Homo sapiens) (UniProt P51449). Description: qHTS assay to identify small molecule antagonists of the retinoid-related orphan receptor gamma (ROR-gamma) signaling pathway (AID 1159521; further: nearly all actives have a fitted effect of over 50% in size; further: potency means the concentration at half of the fitted maximal effect). Summed up: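 Test compounds were applied to Tet-on RORγ CHO cells 2 h ahead of doxycycline hyclate (1 uM final). Luciferase reporter activity was quantified by luminescence after 16 h at 37 C and 5% CO2.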

Assay [7] in a line: qHTS assay to identify small molecule agonists of the RXR signaling pathway - cell viability counter screen (AID 1159529). Further: nearly all actives have a fitted effect of over 50% in size. Further: potency means the concentration at half of the fitted maximal effect. Summed up: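 Compounds dissolved in DMSO were pinned onto HEK 293T cells carrying a beta-lactamase reporter under RXR-alpha control and incubated 16 hr. Cytotoxicity was then quantified by CellTiter-Glo luminescence.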
Assay [8] is described as follows: qHTS assay to identify small molecule antagonists of the retinoid acid receptor (RAR) signaling pathway - cell viability counter screen (AID 1159551). Further: nearly all actives have a fitted effect of over 35% in size. Further: potency means the concentration at half of the fitted maximal effect. Summed up: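 ATP-based viability, C3RL4 cells, 6 h at 37 C with 1 uM final retinol co-added after compound; luminescence read 30 min post CellTiter-Glo, RT.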
Assay [9] in a line: qHTS assay to identify small molecule agonists of the AP-1 signaling pathway - cell viability counter screen (AID 1159525; calls by dose curve; further: nearly all actives have a fitted effect of over 55% in size; further: potency means the concentration at half of the fitted maximal effect). Summed up:
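Intracellular ATP by Cell Titer Glo luminescence (30 min, RT) in the same ME-180 AP-1-bla wells after the 5 h compound exposure at 37 °C. Normalised to tetra n-octyl ammonium bromide and DMSO controls.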

Assay [10] can be described thus: qHTS assay to identify small molecule antagonists of the retinoic acid receptor (RAR) signaling pathway (AID 1159552; further: nearly all actives have a fitted effect of over 50% in size; further: potency means the concentration at half of the fitted maximal effect). Summed up:
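Test chemicals and DMSO controls were pin-transferred onto C3RL4 cells a day after seeding; retinol (1 uM final) followed at once. Luminescent reporter output was quantified after 6 hr of co-incubation and 30 min with detection reagent.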

Assay [11] is described as follows: qHTS assay to identify small molecule agonists of the retinoic acid receptor (RAR) signaling pathway (AID 1159553). Summed up: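 Quantitative high-throughput format: the Tox21 10K library was tested on C3RL4 RARE-luciferase cells for 6 hr at 37 C and 5% CO2, with luminescence measured after a 30 min room-temperature reagent step.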
Assay [12] has as its target Retinoic acid receptor RXR-alpha (Homo sapiens) (UniProt P19793). Put plainly: qHTS assay to identify small molecule agonists of the RXR signaling pathway (AID 1159527; calls by dose curve; further: nearly all actives have a fitted effect of over 35% in size). Summed up:
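Using 9-cis retinoic acid as the reference agonist, chemicals were tested in HEK 293T cells […] for 16 hr; substrate loading lasted 2 hr at room temperature.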

Records with an inconclusive call do not appear. Calls of active or inactive are those of the source. Unless noted, the call rests on the fitted dose curve; in most records, active means well fitted curve in the direction sought with a large enough effect in the repeat runs; inconclusive means weak or mixed curves; inactive means no such curve, though single readings can be large; an effect the other way counts as inactive or inconclusive.

Chain of Retinoic acid receptor RXR-alpha (Homo sapiens) (P19793 whole entry, looked up): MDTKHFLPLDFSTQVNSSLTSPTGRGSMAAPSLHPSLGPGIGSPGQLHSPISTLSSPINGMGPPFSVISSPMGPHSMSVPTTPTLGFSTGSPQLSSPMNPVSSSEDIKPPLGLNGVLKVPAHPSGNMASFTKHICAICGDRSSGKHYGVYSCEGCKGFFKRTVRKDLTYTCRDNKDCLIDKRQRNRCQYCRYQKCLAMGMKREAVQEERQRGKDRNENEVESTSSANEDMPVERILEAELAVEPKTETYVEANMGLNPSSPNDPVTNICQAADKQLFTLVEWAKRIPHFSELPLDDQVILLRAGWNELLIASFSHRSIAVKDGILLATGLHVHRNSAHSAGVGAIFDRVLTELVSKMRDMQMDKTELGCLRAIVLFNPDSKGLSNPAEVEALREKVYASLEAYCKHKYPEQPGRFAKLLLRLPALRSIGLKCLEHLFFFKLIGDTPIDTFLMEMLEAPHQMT

In the case of `CCCCCCCC[N+](CCCCCCCC)(CCCCCCCC)CCCCCCCC`, the Potency in assay [1] is 8.69 µM (active); in assay [2], 7.75 µM (active); in assay [3] it was 24.5 µM (active); in assay [4], 43.6 µM (active); in [5], 8.62 µM (active); in assay [6], 6.1 µM (active). Further, the results for the Potency in assay [7] and in [8] were 13.8 µM (active) and 27.3 µM (active), respectively.
Consider `O=C(O)c1cc(O)c2c(c1)C(=O)c1cccc(O)c1C2=O`, for which the Potency result in assay [1], in assay [2], in assay [3], in assay [4], in [5] and in assay [6] was “inactive” in each case. The Potency entry in assay [7] and in [8] was “inactive” throughout.
Turning to `CCCCCCCCCCCCCC[P+](CCCC)(CCCC)CCCC` (tested in a mixture with another compound), the Potency entry in assay [1] and in assay [2] was “inactive” throughout. Also, the Potency was 22 µM (active) in assay [3]; 22 µM (active) in assay [4]; 15.4 µM (active) in assay [5]; 4.89 µM (active) in assay [6]; 12.4 µM (active) in assay [9]; 27.5 µM (active) in assay [8].
For `CCOc1nc2cccc(C(=O)OC(C)OC(=O)OC3CCCCC3)c2n1Cc1ccc(-c2ccccc2-c2nn[nH]n2)cc1` (stereo not drawn), the Potency is 27.5 µM (active) in assay [1]; 19.5 µM (active) in assay [2]; 43.6 µM (active) in assay [3]; 21.9 µM (active) in [4]; 24.3 µM (active) in [5]; 27.5 µM (active) in [9]. Also, the Potency in [7] was 27.5 µM (active); in assay [10], 48.5 µM (active). Besides, the Potency result in assay [11] is “inactive”.
With `CS(=O)(=O)CCNCc1ccc(-c2ccc3ncnc(Nc4ccc(OCc5cccc(F)c5)c(Cl)c4)c3c2)o1`, the Potency was 29.8 µM (active) in [1]; 21.3 µM (active) in assay [2]; 16.9 µM (active) in assay [3]; 15.1 µM (active) in assay [4]; 29.8 µM (active) in assay [5]; 16.9 µM (active) in assay [7]. The Potency entry in assay [8] and in assay [11] was “inactive” throughout.
Turning to `Cc1onc(-c2ccccc2Cl)c1C(=O)N[C@@H]1C(=O)N2[C@@H]1SC(C)(C)[C@@H]2C(=O)O`, the Potency entry in assay [1], in assay [2], in [3], in assay [4], in [5] and in assay [9] was “inactive” in each case. The Potency entry in [12], in assay [7], in assay [8], in assay [10] and in [11] was “inactive” each time.
As to `Cn1cc(C(=O)[C@@H]2CCc3nc[nH]c3C2)c2ccccc21`, the Potency entry in assay [1], in assay [2], in assay [3], in [4], in assay [5] and in assay [9] was “inactive” each time. Moreover, the Potency entry in assay [8], in assay [10] and in assay [11] was “inactive” each time.
Regarding `CO[Si](CCCNc1ccccc1)(OC)OC`, the Potency entry in [1], in assay [2], in assay [3], in [4], in [6] and in assay [9] was “inactive” throughout. The Potency result in [12], in assay [7], in [8], in assay [10] and in [11] was “inactive” in each case.
As to `OC1(c2ccc(Cl)c(C(F)(F)F)c2)CCN(CCCC(c2ccc(F)cc2)c2ccc(F)cc2)CC1`, the Potency in assay [1] is 13.3 µM (active); in [2], 10.7 µM (active); in [3], 12 µM (active); in [4] it was 8.49 µM (active); in assay [5], 9.44 µM (active); in assay [9], 9.52 µM (active). The figures for the Potency in assay [7] and in assay [10] were 6.74 µM (active) and 26.6 µM (active), respectively.
With `CCCCCCCCCCn1cc[n+](CCCCCCCCCC)c1C`, the Potency in assay [1] is 15.5 µM (active); in assay [2] it was 6.93 µM (active); in [3], 55 µM (active); in assay [4], 34.7 µM (active); in [5], 19.4 µM (active); in assay [7] it was 6.93 µM (active). Moreover, the Potency in assay [8] is 61.2 µM (active); in assay [10] it was 24.4 µM (active).
